“And” between values parts separate entries of the source, which are not always exact repeats. Identical values can stand only once. A structure can be active in one record and inactive in another. The source made the active and inactive calls. Rule for the calls: active = hit-call score of the fitted dose curve at least 0.9, where 1 is the maximum; inactive = score below 0.9.
These molecules were tested on Interferon-inducible T-cell alpha chemoattractant (ITAC), CXCL11 (gene 6373) (assay: BSK_hDFCGF_ITAC: BioMAP Diversity Plus: hDFCGF Assay for Interferon-inducible T-cell alpha chemoattractant (ITAC) Biomarker Activity (AID 2284251)). Details: primary human foreskin fibroblasts.
Procedure: BSK_hDFCGF is a cell-based, multiplexed-readout assay that uses foreskin fibroblast, a human skin primary cell, with measurements taken at 24 hours after chemical dosing in a 96-well plate.BSK_hDFCGF_ITAC is an assay component measured in the BSK_hDFCGF assay. It measures I-TAC antibody related to regulation of gene expression using ELISA technology.Data from the assay component BSK_hDFCGF_ITAC was analyzed at the endpoint, BSK_hDFCGF_ITAC, in the positive analysis fitting direction relative to DMSO as the negative control and baseline of activity. Using a type of binding reporter, gain or loss-of-signal activity can be used to understand protein changes. To generalize the intended target to other relatable targets, this assay endpoint is annotated to the 'cytokine' intended target family, where the subfamily is 'chemotactic factor'.
The levels of cell surface (or secreted, indicated by the prefix "s") biomarker endpoints were measured by ELISA. Overt cytotoxicity to cells in confluent adherent cultures (all systems other than the BT system) was assessed by measuring total protein levels using sulforhodamine B (SRB) staining in parallel cultures at the time of biomarker measurements, indicated as SRB endpoints. For proliferation assays for adherent cell types, individual cell types are cultured at sub-confluence and relative cell numbers quantified by SRB staining at time points optimized for each system (48 h: 3C and CASM3C systems; 72 h: BT and HDF3CGF systems; 96 h: SAg system). SRB was performed by staining cells with 0.1% SRB after fixation with 10% TCA and reading wells at 560 nm.Viability and proliferation of PBMC (T cells) was quantified by Alamar Blue reduction for the SAg and BT systems. For PBMC viability (referred to as PBMC Cytotoxicity within the assay endpoint names), cells were plated (75,000/well in a 96-well plate) and then chemical samples added for 1 h before addition of activators, SEB and TSST-1 (20 ng/mL final concentration each). Cells were incubated for 90 h. Then, Alamar Blue (20 uL/well) (Invitrogen, Cat DAL1100) was added for 6 h, and the plates were read with a fluorescence microplate reader at 546/580 nm (excitation/emission). For PBMC proliferation, cells were plated and activated as above but incubated for only 16 h prior to addition of Alamar Blue. Plates were read after 6 h.

Structure (SMILES)	outcome	AC50
CC(C)CCCC(C)(C)O	inactive	–
CCCO[Si](OCCC)(OCCC)OCCC	inactive	–
O=C(O)C(F)(F)C(F)(F)C(F)(F)C(F)(F)C(F)(F)C(F)(F)C(F)(F)C(F)F	inactive	12.9 µM (active)
CCCCN(CCO)CCO	inactive	–
CC(C)(CO)CO	inactive	–
C=C(C)C(=O)OCCC(F)(F)C(F)(F)C(F)(F)C(F)(F)C(F)(F)C(F)(F)C(F)(F)C(F)(F)F	inactive	–
OCC(F)(OC(F)(F)C(F)(OC(F)(F)C(F)(F)C(F)(F)F)C(F)(F)F)C(F)(F)F (centres undefined)	–	2.4 µM (active) and 2.03 µM (active)
c1ccc(OCCOc2ccccc2)cc1	inactive	–
CCn1cc(C(=O)O)c(=O)c2ccc(C)nc21	inactive	–
O=S(=O)(O)C(F)(F)C(F)(F)OC(F)(F)C(F)(F)F	inactive	–
O=C(O)C(F)(F)OC(F)(F)C(F)(F)OC(F)(F)C(F)(F)C(F)(F)C(F)(F)F	–	10.9 µM (active) and 17.6 µM (active)
C=C(F)C(=O)OC(C(F)(F)F)C(F)(F)F	inactive	–
CC(=O)c1ccc(C)cc1	inactive	–

From PubChem BioAssay (EPA / NIEHS)
